Screens deposited in PubChem by Broad Institute.
Hits are enriched below; roughly 4% of the tested compounds scored in any of these assays.
MITF TRPM1 HTS: activators of MITF-driven TRPM1 promoter activity in SK-MEL-5 cells; SK-MEL-5 TRPM1-promoter luciferase, 24 h; % of positive control, neutral wells = 0; activation, % at 12.5 µM; actives 0.75% (n = 300,000); AID 588334;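 active means mean activation of at least 80% with every replicate also reaching 80%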
MITF TRPM1 inh: reduces MITF-dependent TRPM1 promoter luciferase signal; SK-MEL-5 TRPM1 promoter luciferase, 24 h; actives 0.83% (n = 330,000); inhibition, % at 12.5 µM;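 active means mean inhibition across replicates of 60% or more, whatever share of single replicates reaches that level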
PAX8 reporter: PAX8 transcriptional activity inhibition. RMG-I TPO-luciferase reporter, SteadyGlo, 24 h. inhibition, % at 12.6 µM. actives 1.2% (n = 360,000);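 active means mean replicate inhibition at least 60% with every replicate also reaching 60%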;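 further: luciferase light reporting Pax8 driven TPO promoter activity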
EWS-Fli inh: blocks EWS/Fli oncoprotein-driven transcription; A673 NR0B1-luciferase reporter, viability-normalised; inhibition, % at 12.6 µM; AID 651661; actives 0.67% (n = 350,000);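 active means mean inhibition of at least 50% after viability correction, with every replicate also passing that limit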;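 further: firefly luciferase signal divided by Alamar Blue viability fluorescence both relative to DMSO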
Wnt bcat act: Wnt/beta-catenin pathway activation | Wnt/beta-catenin reporter cell assay, activator, plate reader | actives 1.2% (n = 300,000) | AID 743398 | activation, % at 9.35 µM; in the data active means activation above about 30%, passing the limit was not always enough
esBAF inh: blocks esBAF chromatin remodeling in mouse ES cells. Bmi1-luciferase knock-in reporter, 24 h; 100% = twice the neutral-well signal. reporter increase, % at 12.5 µM. actives 2% (n = 350,000); in the data active means activation above about 40%;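 further: a rise in the Bmi1 reporter signal indicates esBAF inhibition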
A number is an active result; . = inactive; / = no result shown.

SMILES	MITF TRPM1 HTS	MITF TRPM1 inh	PAX8 reporter	EWS-Fli inh	Wnt bcat act	esBAF inh
COc1ccc(OCCN2C(=O)c3cccc(N)c3C2=O)cc1	87.7	.	.	.	.	.
CC1CCC(=C(C#N)c2nc(-c3cc4ccccc4oc3=O)cs2)CC1 (stereo not drawn)	88	.	/	/	/	.
CN(C)C(=O)c1ccc(-c2cccc(-c3nc(C(=O)N(C)C)cc4c3[C@@H](CCO)N([S@](=O)C(C)(C)C)C4)c2)cc1	/	/	.	.	/	.
Clc1ccc2c(c1)C(N1CCNCC1)Cc1ccccc1S2 (stereo not drawn)	.	94.2	/	/	/	.
CSc1ncccc1C(=O)Nc1nc2ccc(Oc3ccccc3)cc2s1	.	.	.	.	.	45
NNC(=O)c1[nH]c2ccc(Br)cc2c1-c1ccccc1	.	.	.	.	.	/
COc1ccc(S(=O)(=O)N(C)C[C@H]2Oc3ccc(NC(=O)CCN4CCOCC4)cc3CC(=O)N([C@@H](C)CO)C[C@@H]2C)cc1	/	/	.	.	/	.
CCc1ccc(NC(=O)c2cc(-c3cccs3)on2)cc1	94	.	.	.	.	.
Cc1noc(C)c1S(=O)(=O)N(C)C[C@@H]1OCCCC[C@@H](C)Oc2ccc(NC(=O)Nc3ccc(C(F)(F)F)cc3)cc2C(=O)N([C@H](C)CO)C[C@H]1C	/	/	/	.	/	.
COc1ccc(-c2csc(Nc3cc(C)ccn3)n2)cc1OC	.	.	.	.	.	43
Nc1nc(CSC(=S)N2CCOCC2)nc(Nc2ccc(F)cc2)n1	.	.	.	.	.	66
CC(=O)Nc1cccc(C(=O)OCC(=O)NC(=O)c2ccccc2)c1	.	.	/	.	.	.
OCCC1CN(Cc2nc(-c3ccccc3)cs2)CCN1Cc1ccc(F)cc1 (stereo not drawn)	.	.	.	.	.	.
OCC1CCCN(C(=S)Nc2ccc(Nc3ccccc3)cc2)C1 (stereo not drawn)	.	.	.	.	.	46.9
COc1ccc(OCC(=O)N/N=C(\C)c2ccc(-n3ccnc3)cc2)cc1	.	.	.	/	.	.
O=C(Nc1cccc(F)c1)N1CCCCN2[C@@H](CO)[C@H](c3ccc(C#Cc4ccccc4)cc3)[C@@H]2C1	/	/	94	.	/	/
COC(=O)C(CC#Cc1ccc2c(c1)[C@]1(C(=O)N2)[C@H](C(=O)NC[C@H](O)c2ccccc2)[C@H]2C(=O)O[C@H](c3ccccc3)[C@H](c3ccccc3)N2[C@@H]1c1ccccc1OCCO)C(=O)OC	/	/	100.6	70.9	/	/
CCOC(=O)c1cnc(SCc2ccccc2)nc1N	107	.	/	/	/	79
CC(C)(C)S(=O)N1Cc2cc(C(=O)Nc3ccc(-c4ccccc4)cc3)nc(-c3cccc(-c4cc5ccccc5o4)c3)c2[C@@H]1CCO (stereo partly drawn)	/	/	.	.	.	.
O=C(Nc1ccccn1)c1cccc(S(=O)(=O)N2CCCCC2)c1	.	.	/	/	/	.
CCOC(=O)c1c(NC(C)=O)sc2c(OCC(O)CNC(C)(C)C)c(Br)ccc12 (stereo not drawn)	.	72	.	/	.	.
C[C@@H](NC(=O)C[C@H]1C=C[C@@H](NC(=O)Cc2ccccn2)[C@@H](CO)O1)c1ccccc1	/	/	/	/	/	.
C/C(CC(=O)Nc1ccc2c(c1)OCCO2)=N\NC(=O)c1ccccn1	.	.	.	.	.	52
O=C(CCCCCn1c(=S)[nH]c2ccc(N3CCOCC3)cc2c1=O)NC1CCN(Cc2ccccc2)CC1	.	.	.	.	.	.
c1ccc(CCCNc2ncnc3nc[nH]c23)cc1	/	/	.	.	.	.
Cc1ccc(OCC(O)CN2C(=O)NC(C)(C)C2=O)cc1 (stereo not drawn)	.	.	/	/	/	.
Cc1nn(-c2ccccc2)c(Cl)c1CN(C(=O)CCl)c1cccc2ccccc12	.	.	111.1	.	.	/
O=C(O)c1cc(N/N=C/c2ccc(N3CCOCC3)cc2)ccc1Cl	.	.	.	.	37.2	.
C[C@@H]1CN([C@@H](C)CO)C(=O)c2cc(NC(=O)c3ccccc3)ccc2O[C@@H](C)CCCCO[C@@H]1CN(C)S(=O)(=O)c1cn(C)cn1	/	/	.	.	/	.
O=C(Nc1nc2c(s1)COc1ccccc1-2)c1cccs1	/	/	.	.	.	.
